Marburg entry inh: qHTS for inhibitors of binding or entry into cells for Marburg Virus | Marburg virus pseudotyped entry inhibition, cell reporter | Potency, µM (highest dose often 37.8 µM), without a hit: top-dose activity change, negative = inhibition, hits mostly inhibitors | 1.8% of 300,000 active | AID 540276, 2011; calls by dose curve; tested in HEK293 cells; note: potency is the fitted concentration of half-maximal effect; % is set by controls: 0 for no effect and ±100 for the full control effect
FMDV antiviral: High Throughput Screening for Foot and Mouth Disease Virus Antivirals | 1.2% of 410,000 active | Potency, µM (series often up to 57.9 µM), for inactives: at the highest dose activity change, negative = inhibition, hits mostly inhibitors | FMDV antiviral cell-based qHTS; calls by dose curve; tested in HEK293T cells; note: read-out not given here; potency is the fitted concentration of half-maximal effect; % is set by controls: 0 for no effect and ±100 for the full control effect; nearly all actives have a fitted effect of over 45% in size
HCMV inh: qHTS Assay for inhibitors of the human cytomegalovirus (HCMV). HFF cells, HCMV-luciferase reporter, 72 h; active compounds read low. 4.5% of 410,000 active. activity change, negative = inhibition, % at 57.5 µM; in the data active = activity change below about -60%; inconclusive = no clear call, values can overlap the other calls; inactive = above about -39%; note: % is set by controls: 0 for no effect and ±100 for the full control effect
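After 16 h attachment at 37C, HFF cells received test compound and HCMV-luciferase (1 PFU/cell); reporter luminescence read 72 h later, data normalized against buffer-only and known inhibitor Salinomycin.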
LASV entry inh: qHTS for Inhibitors of binding or entry into cells for Lassa Virus | Lassa virus pseudotype entry inhibition, cell reporter | AID 540256, 2011 | Potency, µM (series often up to 37.9 µM), for the others: at the highest dose activity change, negative = inhibition, hits mostly inhibitors | 1.2% of 300,000 active; calls by dose curve; tested in HEK293 cells; note: potency is the fitted concentration of half-maximal effect; % is set by controls: 0 for no effect and ±100 for the full control effect; nearly all actives have a fitted effect of over 50% in size
HCV inhibitor: qHTS Assay for Inhibitors of Hepatitis C Virus (HCV); Potency, µM (top dose mostly 41.8 µM), inactives show at the highest dose activity change, negative = inhibition, most hits filed as inhibitors; Huh7.5.1 HCVcc-Cre infection, luciferase reporter, 44 h; 3.4% of 340,000 active; AID 651820, 2012; active = well fitted inhibition curve with a large enough effect; inconclusive = small, poorly fitted or top-dose-only effect, or another doubt; inactive = no such curve, though single readings can be large or run the other way; note: potency is the fitted concentration of half-maximal effect; % is set by controls: 0 for no effect and ±100 for the full control effect
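Reporter virus HCVcc-Cre (~0.5 moi) infects cells exposed to compound; seeding density 1,000 cells/well with 4 h settling beforehand. Luminescence, 15 sec read, taken 44 h post-infection following a 15 min RT substrate incubation.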
SARS PLP yeast: qHTS of Yeast-based Assay for SARS-CoV PLP; Potency, µM (doses to about 32.9 µM), without a hit: at the highest dose activity, positive = growth rescue, hits mostly activators; AID 485353, 2010; S. cerevisiae expressing SARS-CoV PLpro, growth rescue; 0.19% of 330,000 active; calls by dose curve; note: potency is the fitted concentration of half-maximal effect; 0% is about no effect; nearly all actives have a fitted effect of over 55% in size
Numbers without * were called inactive; ? = inconclusive; . = not tested or not shown; [ ] = remark or other dose. Shown are actives, neighbours in structure and some others; about 8% of the full set was active somewhere.

SMILES	Marburg entry inh	FMDV antiviral	HCMV inh	LASV entry inh	HCV inhibitor	SARS PLP yeast
CC1=Nc2cc(C(=O)NC(C)C)ccc2Sc2ccc(C)cc21	?	-18%	-77*	3%[46.1 µM]	.	.
CN1CCN(c2sc(S(C)(=O)=O)nc2S(=O)(=O)c2ccc(Cl)cc2)CC1	.	-4%	-80*	.	6%	5%
COc1ccc(S(=O)(=O)N2CCOCC2)cc1C(=O)Nc1ccc(N2CCCCCC2)cc1	.	-13%	?	.	14µM*	.
Cc1ccc2c(c1)N(CC(=O)NC1CCC(C)CC1)C(=O)CO2 (centres undefined)	1%	27%	17	8%	8%	4%
CN(CC(=O)Nc1ccccc1Cl)C(=O)c1cccc(S(=O)(=O)N2CCN(c3ccc(F)cc3)CC2)c1	.	-16%	-80*	.	5.6µM*	-9%
Cc1ccc(S(=O)(=O)c2c(C(=O)c3ccccc3)cnc3cc4c(cc23)OCCO4)cc1	?	13%	-99*	?	-3%	-3%
COc1ccc(-c2csc(Nc3ccc(C)cn3)n2)cc1	-6%[46.1 µM]	-13%	-20	5%	?	1%
O=C(CN1C(=O)CCc2cc(S(=O)(=O)N3CCCCC3)ccc21)NCc1ccc(Cl)cc1	.	-13%	3	?	.	.
Cc1ccc(-n2c(C)nc3c(cnn3-c3ccc(F)cc3)c2=O)cc1	?	?	-83*	-12%	?	1%
CCCC(=O)N1CCc2cc(OC)c(OC)cc2C1COc1ccc2c(C)cc(=O)oc2c1 (centres undefined)	-4%[46.1 µM]	-29%	7	2%[46.1 µM]	.	.
O=C(OCCN1CCN(c2ncc(C(F)(F)F)cc2Cl)CC1)c1ccc(Cl)cc1	11%	-6%	-9	-2%	13%	-8%
Cc1cccc(NC(=O)c2sc3cccc(Cl)c3c2Cl)c1	.	35%	50	?	.	.
O=C(NCc1n[nH]c(=S)n1-c1ccccc1Cl)c1ccc(S(=O)(=O)N2CCCCC2)cc1	?	24%	-34	4%[46.1 µM]	9%	10%
O=C(c1c[nH]c(C(=O)N2CCN(c3ccccc3F)CC2)c1)c1cccc(Cl)c1Cl	?	-30%	-19	?	25µM*	-1%
CC(NC(=O)c1cc(COc2ccc3ncccc3c2)on1)c1ccc(F)cc1 (centres undefined)	.	1.8µM*	-85*	.	2.2µM*	-1%
CCS(=O)(=O)N1CCN=C1SCc1cccc(F)c1	.	-23%	-60*	.	30%	-2%
CCCc1c(C)nc2ccccc2c1SCCC#N	-11%	-28%	-85*	3%	?	-14%
COc1ccc2nc(C)cc(Nc3ccc(N4CCN(C)CC4)cc3)c2c1	.	-10%	-102*	.	10µM*	1%
O=C(N/N=C/c1cccc(O)c1)c1ccc2c(c1)OCCO2	.	57%	157	.	8%	.
O=C(NCc1cccnc1)c1ccc(COc2ccc(Cl)cc2)cc1	.	-7%	-86*	.	?	-2%
COC(=O)[C@@H]1CCCN1Cc1ccc2c(c1)CN(Cc1coc3ccc(C)cc3c1=O)CCO2	.	-9%	.	.	.	.
O=C(Nc1ccc(S(=O)(=O)N2CCc3ccccc32)cc1)C(F)(F)F	?	-23%	-14	14%	-5%	0%
CN(C)c1cccc(C(=O)N(C)C2CCCN(Cc3ccccc3F)C2)c1 (centres undefined)	.	15%	-71*	.	-17%	-1%
COc1cccc(NC(=S)N(Cc2ccccn2)Cc2ccccc2Cl)c1	?	23%	-60*	?	?	6%
COC(=O)c1ccc(NC(=O)Cc2coc3cc(C)ccc23)cc1	6%[46.1 µM]	-8%	-8	-2%[46.1 µM]	.	.
SMILES	Marburg entry inh	FMDV antiviral	HCMV inh	LASV entry inh	HCV inhibitor	SARS PLP yeast
COc1cccc(-n2cc(C(=O)NCCc3ccc(C)cc3)c3ccccc3c2=O)c1	.	-5%	-61*	-1%[46.1 µM]	.	.
COc1cc(NC(=O)CCn2cnc3ccccc3c2=O)cc(OC)c1	.	-14%	17	18%[46.1 µM]	.	.
CC(=O)c1sc(NC(=O)CCS(=O)(=O)c2ccc(Cl)cc2)nc1C	?	-12%	1	?	1.1µM*	-3%
S=C(NCCC(c1ccccc1)c1ccccc1)Nc1cccc(Cl)c1	-4%	34%	-34	-28%	?	-15%
CCCc1nc2ccccc2n1CCc1ccccc1	?	-6%	-74*	?	-16%[0.335 µM]	18%
CC(C)COc1ccc(C(=O)N2CCCCC2CCN2CCOCC2)cc1 (centres undefined)	-3%[46.1 µM]	-3%	15	-7%[46.1 µM]	.	.
Cc1cc(NC(=O)c2ccccc2F)cc(C)c1OCC(=O)N1CCOCC1	?	16%	-98*	-19%	-2%	-1%
COc1ccc(-c2n(CC(=O)OC3CC(C)CCC3C(C)C)c3ccccc3[n+]2C)cc1 (centres undefined)	?	5µM*	17	?	11µM*	0%
COC(=O)c1sc2ncccc2c1OCc1ccc(Cl)cc1	8.2µM*	13%	-31	-9%	-6%	-4%
CC(C)(C)n1cnc2cc(NC(=O)c3ccc(Cl)cc3)ccc21	?	34%	4	?	?	1%
Cc1cccc(-c2nc3scc(CCNS(=O)(=O)c4ccc5c(c4)OCCO5)n3n2)c1	.	46%	5	-2%[46.1 µM]	.	.
CC(=O)OC[C@H]1O[C@@H](ON=CC[C@@H]2C=C[C@@H](OC(C)=O)[C@@H](COC(C)=O)O2)[C@@H](OC(C)=O)[C@@H](OC(C)=O)[C@@H]1OC(C)=O	-12%[14.2 µM]	.	.	.	.	.
O=C(Nc1ccc(Cc2ccncc2)cc1)C1CCC(N2C(=O)C3C4C=CC(C4)C3C2=O)CC1 (centres undefined)	-30%	.	-80*	?	8.9µM*	-20%
CC(C)CCC(CCN1CCCC1)c1ccc2c(c1)OCO2 (centres undefined)	?	-16%	9	-10%	?	-1%
CC1=Nc2cc(C(=O)NC3CCCC3)ccc2Sc2ccc(C)cc21	?	-2%	-93*	-33%[46.1 µM]	.	.
O=C(Cc1cccs1)N/N=C/C=C/c1ccccc1[N+](=O)[O-]	-25%[14.2 µM]	60%	23	?	-22%	0%
O=C(NCC1(N2CCOCC2)CCCCCC1)c1cnn(-c2nccc(-c3ccco3)n2)c1C1CC1	.	0%	.	.	.	.
Cn1c(SCC(=O)Nc2nc3ccccc3s2)nnc1-c1ccccc1	1%	32%	41	?	25%	-1%
CCOC(=O)CC1CCCCN1C(=O)c1cc(COc2cccc3cnccc23)on1 (centres undefined)	.	2.8µM*	-87*	.	2.2µM*	-1%
CCC(=O)N1CCc2cc(Br)cc(S(=O)(=O)CCC(=O)N3CCN(c4ccccc4F)CC3)c21	-4%[46.1 µM]	16%	4	5%[46.1 µM]	.	.

Screens as filed in PubChem.
